Experimental data from PubChem BioAssay AID1117283 (Broad Institute, 2014).
Potency and affinity values are given separately. Unmarked numbers belong to inactive results.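 Rule for the calls: active = fluorescent signal decreased by at least 40%; inconclusive = no clear call, values can overlap the other calls; inactive = the rest, including activity opposite to the expected direction.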

assay: inhibition of fibronectin matrix deposition – AH1F cells, Alexa488-fibronectin fluorescence, cherry-pick, set 2, dose response (AID 1117283); details: AH1F fibroblasts, overnight; series mostly up to 35 µM; activity change, negative = inhibition: at the top concentration;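 note: AH1F fibroblasts given Alexa488-labelled fibronectin at 24 nM final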

Row | SMILES | activity change, negative = inhibition
1 | COCC(=O)Nc1ccc2c(c1)C(=O)N(C)[C@@H]1CC[C@@H](CC(=O)NCc3ccccc3Cl)O[C@H]1CO2 | 18.1% [at 30 µM]
2 | C[C@@H]1CN([C@@H](C)CO)C(=O)c2cccc(NC(=O)Nc3ccc(C(F)(F)F)cc3)c2O[C@@H]1CN(C)C(=O)Nc1cccc2ccccc12 | 5.92%
3 | C[C@H]1CN([C@@H](C)CO)C(=O)c2cccc(NC(=O)Nc3ccc(C(F)(F)F)cc3)c2O[C@@H]1CN(C)C(=O)Nc1cccc2ccccc12 | 4.08%
4 | Cc1ccc(S(=O)(=O)N2CC[C@H]3[C@H](CO)Nc4ccc(-c5cccc(C(=O)N(C)C)c5)cc4[C@H]32)cc1 | 3.11%
5 | COCC(=O)Nc1ccc2c(c1)C(=O)N(C)[C@@H]1CC[C@H](CC(=O)NCc3ccccc3Cl)O[C@H]1CO2 | -3.95%
6 | COc1ccc(Cl)cc1NC(=O)CSc1nc(Nc2ccccc2)nc(N2CCOCC2)n1 | 27.7%
7 | NC(=O)C1=C[C@H](c2coc3ccccc3c2=O)C[C@H](OCCCCO)O1 | 12.8%
8 | N#C[C@H]1[C@H](c2ccccc2C2=CCCCC2)[C@H](CO)N1S(=O)(=O)c1ccccc1 | -0.083%
9 | COCC(=O)Nc1ccc2c(c1)C(=O)N(C)[C@H]1CC[C@H](CC(=O)NCc3ccccc3Cl)O[C@H]1CO2 | -9.35%
10 | CC1(C)Cc2c(C#N)c(SCC(=O)c3ccccc3)nc(N3CCOCC3)c2CS1 | -6.32%
11 | C[C@H](CO)N1C[C@H](C)[C@H](CN(C)C(=O)Nc2cccc3ccccc23)Oc2c(NC(=O)Nc3ccc(C(F)(F)F)cc3)cccc2C1=O | 8.48%
12 | CN(C)C(=O)c1ccc(-c2ccc3c(c2)[C@@H]2[C@@H](CCN2C(=O)c2ccc(F)cc2)[C@H](CO)N3C)cc1 | 10.2%
